Results filed as inconclusive are left out. Active and inactive are the calls of the source. Calls come from the whole dose curve; as a rule, active = well fitted curve in the direction sought with a large enough effect; inconclusive = small, poorly fitted or top-dose-only effect, or another doubt; inactive = no such curve, though single readings can be large; an effect the other way counts as inactive or inconclusive.
Legend:
[1] = P-glycoprotein substrates identified in KB-3-1 adenocarcinoma cell line, qHTS therapeutic library screen (AID 1346986); note: nearly all actives have a fitted effect of over 60% in size;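 note: potency is the fitted concentration of half-maximal effect; potency is for cytotoxicity meaning loss of cell viability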
Method in brief: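 Resistance attributable to P-gp was assessed by comparing AC50 in KB-8-5-11 with parental KB-3-1 and by tariquidar reversal. Cells were exposed 72 h and viability read by CellTiter-Glo.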

[2] = P-glycoprotein substrates identified in KB-8-5-11 adenocarcinoma cell line, qHTS therapeutic library screen (AID 1346987); note: nearly all actives have a fitted effect of over 65% in size; note: potency is the fitted concentration of half-maximal effect
Method in brief: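 Steps: plate 500 KB-8-5-11 cells/well in DMEM + 10% FCS (colchicine removed); pin compounds in dose-response; incubate 72 h, 37 degree C, 5% CO2; add CellTiter-Glo, 5 min; read luminescence.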

[3] = NS1 protein of Zika virus - qHTS assay to identify small molecule inhibitors in human HEK 293 cells (AID 1347053); note: nearly all actives have a fitted effect of over 55% in size; note: potency is the fitted concentration of half-maximal effect
Method in brief: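 HEK 293 cells, seeded 20 h at 37 C, were pretreated with compound 1 h, then infected with ZIKV MR766 (MOI = 0.5) for 24 h. NS1 was read by TR-FRET with two anti-NS1 antibodies, normalized to uninfected and infected wells.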

[4] = qHTS of pediatric cancer cell lines to identify multiple opportunities for drug repurposing: Primary screen for TC32 cells (AID 1347089); note: nearly all actives have a fitted effect of over 60% in size
Method in brief: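 Luminescent CellTiter-Glo read-out of metabolically active TC32 cells after 48 h compound exposure. Primary: MIPE 11-point, 0.78 nM–46 µM; NPC 8-point, 0.59 nM–46 µM. Confirmatory: 11-point dilutions.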

[5] = qHTS of pediatric cancer cell lines to identify multiple opportunities for drug repurposing: Primary screen for DAOY cells (AID 1347090); note: nearly all actives have a fitted effect of over 55% in size; note: potency is the fitted concentration of half-maximal effect
Method in brief: (§1)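 Eight- or eleven-point concentration series, 48 h treatment at 37 degrees C in growth media; readout CellTiter-Glo luminescence. Potency and efficacy were taken from the concentration-response curves.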

[6] = qHTS of pediatric cancer cell lines to identify multiple opportunities for drug repurposing: Primary screen for A673 cells (AID 1347092); note: nearly all actives have a fitted effect of over 45% in size; note: potency is the fitted concentration of half-maximal effect
Method in brief: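 A673 cells (500-1,000 cells/well in growth media) were pre-incubated 5 h at 37 degrees C, then exposed to compounds for 48 h. Viability was read as CellTiter-Glo luminescence; concentration-response curves came directly from the primary screen.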

[7] = qHTS of pediatric cancer cell lines to identify multiple opportunities for drug repurposing: Primary screen for SK-N-MC cells (AID 1347093); note: potency is the fitted concentration of half-maximal effect
Method in brief: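 Metabolically active cells were quantified by ATP-dependent luminescence (CellTiter-Glo, 15 min at room temperature) following 48 h treatment. Cells had been plated at 500-1,000 per well and settled for 5 h beforehand.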

[8] = qHTS of pediatric cancer cell lines to identify multiple opportunities for drug repurposing: Primary screen for U-2 OS cells (AID 1347096); note: nearly all actives have a fitted effect of over 50% in size
Method in brief: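 Cells (500-1,000/well) in growth media were settled 5 h at 37 degrees C, then given compounds for 48 h. Viability was read as CellTiter-Glo luminescence. Primary runs used MIPE at 11 points (0.78 nM-46 µM) and NPC at 8 points (0.59 nM-46 µM); follow-ups used 11 points.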

[9] = qHTS of pediatric cancer cell lines to identify multiple opportunities for drug repurposing: Primary screen for SJ-GBM2 cells (AID 1347091); note: potency is the fitted concentration of half-maximal effect
Method in brief: as §1

[10] = qHTS of pediatric cancer cell lines to identify multiple opportunities for drug repurposing: Primary screen for NB-EBc1 cells (AID 1347095); note: potency is the fitted concentration of half-maximal effect
Method in brief: (§2)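 Primary screen of approved and investigational compounds on cells in growth media at 37 degrees C, 5% CO2. MIPE set at 11-point and NPC set at 8-point dilutions; viability scored by ATP-based luminescence at 48 hours.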

[11] = qHTS of pediatric cancer cell lines to identify multiple opportunities for drug repurposing: Primary screen for Saos-2 cells (AID 1347097); note: nearly all actives have a fitted effect of over 40% in size; note: potency is the fitted concentration of half-maximal effect
Method in brief: as §2

[12] = qHTS of pediatric cancer cell lines to identify multiple opportunities for drug repurposing: Primary screen for BT-37 cells (AID 1347094); note: series mostly up to about 57 µM
Method in brief: as §2

[13] = qHTS of pediatric cancer cell lines to identify multiple opportunities for drug repurposing: Primary screen for SK-N-SH cells (AID 1347098); note: nearly all actives have a fitted effect of over 65% in size; note: potency is the fitted concentration of half-maximal effect
Method in brief: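 Cells (500-1,000/well) rested 5 h, then received compounds for 48 h; metabolically active cells were measured by CellTiter-Glo luminescence. Final concentrations spanned up to 46 µM (MIPE, 11-point) or 0.59 nM-46 µM (NPC, 8-point) in primary screens, 11-point in follow-ups.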

Measured: Potency

O=C1C(c2c(O)[nH]c3ccccc23)=Nc2ccccc21
inactive: [1] | [2] | [3] | [4] | [8]
active: [5] 0.59 µM | [6] 0.59 µM | [7] 0.118 µM

C[C@]12CC[C@@H]3c4ccc(O)cc4CC[C@H]3[C@H]1[C@@H](O)[C@@H](O)[C@H]2O
active: [6] 14.8 µM
inactive: [1] | [2] | [3] | [4] | [9] | [8]

CCOC(=O)N1CCN([N+]([O-])=NOc2cc(ON=[N+]([O-])N3CCN(C(=O)OCC)CC3)c([N+](=O)[O-])cc2[N+](=O)[O-])CC1
active: [9] 14.8 µM | [10] 5.9 µM
inactive: [1] | [2] | [3] | [4] | [5] | [8] | [11]

COC(=O)[C@H](c1ccccc1Cl)N1CCc2sccc2C1
inactive: [1] | [2] | [3] | [4] | [5] | [9] | [10] | [8]
active: [6] 1.48 µM

COc1nc(C)cnc1NS(=O)(=O)c1cccnc1-c1ccc(-c2nnco2)cc1
inactive: [1] | [2] | [3] | [4] | [5] | [9] | [7] | [12] | [10] | [8] | [11]

COc1cccc(OC)c1-c1cc(C(=O)NC2(C(=O)O)C3CC4CC(C3)CC2C4)nn1-c1ccnc2cc(Cl)ccc12 (stereo not given)
active: [9] 26.4 µM | [7] 18.7 µM
inactive: [1] | [2] | [3] | [4] | [6] | [12] | [8] | [11]

N=C1SC(=Cc2ccc(-c3ccc4c(c3)C(=O)NC4=O)o2)C(=O)N1c1ccc(Br)cc1
inactive: [1] | [2] | [3] | [4] | [5] | [6] | [8] | [11]
active: [9] 2.64 µM | [10] 3.72 µM

Cc1ccc2c(=O)c3cccc(CC(=O)O)c3oc2c1C
active: [5] 14.8 µM | [6] 9.35 µM | [7] 16.6 µM | [13] 24.1 µM
inactive: [1] | [2] | [3] | [4] | [9] | [8]

COc1nccc(-c2c(-c3ccc(F)cc3)ncn2C2CCC(O)CC2)n1 (stereo not given)
inactive: [1] | [2] | [3] | [4] | [5] | [6] | [7] | [8]

CNC(=O)c1ccc2c(C(=Nc3cccc(CN(C)C)c3)c3ccccc3)c(O)[nH]c2c1
inactive: [1] | [2] | [3] | [4] | [5] | [8]
active: [13] 21.5 µM

CN[C@@H](C)[C@H]1[C@H](O)C[C@@]2(C)[C@@H]3CC[C@H]4C(C)(C)[C@@H](NC)CC[C@@]45C[C@@]35CC[C@]12C
inactive: [1] inactive [at 9.29 µM] | [2] | [3] | [4] | [5] | [9] | [12] | [10] | [8] | [11]

O=c1cc(-c2ccc(O)c(O)c2)oc2cc(O)cc(O)c12
inactive: [1] | [2] | [3] | [4] | [5] | [9] | [12] | [10] | [8] | [11]

CCCCCCCCCCCCCCCC(=O)O[C@H]1[C@@H](O)[C@@H](O)[C@@H]([C@H](NC(=O)[C@@H]2C[C@@H](CCC)CN2C)[C@H](C)Cl)O[C@@H]1SC
inactive: [1] | [2] | [3] | [4] | [9] | [12] | [10] | [8] | [11]
active: [7] 18.7 µM

Cc1ccccc1C(=O)c1ccc(Nc2ccc(Br)cc2N)cc1Cl
inactive: [4] | [13]
active: [1] 14.6 µM | [2] 20.6 µM | [3] 9.35 µM | [9] 23.5 µM | [6] 18.7 µM | [7] 16.6 µM | [11] 18.7 µM

COc1cc(Nc2nc3ccccc3nc2NS(=O)(=O)c2ccc(NC(=O)c3ccc(C)c(OC)c3)cc2)cc(OC)c1
active: [5] 23.5 µM | [9] 23.5 µM | [6] 23.5 µM | [7] 26.4 µM | [10] 26.4 µM | [13] 24.1 µM
inactive: [1] | [2] | [3] | [4]

CNc1nc(Nc2ccc(C(=O)N3CCOCC3)cc2OC)ncc1Cl
inactive: [1] | [2] | [3] | [4] | [5] | [9] | [12] | [8]

CO[C@H]1O[C@@H]2O[C@@]3(C)CC[C@@H]4[C@@H](C)CC[C@@H]([C@H]1C)[C@@]24OO3
active: [7] 5.26 µM
inactive: [1] | [2] | [3] | [4] | [5] | [9] | [6] | [8]

— PubChem BioAssay (NCATS)
